The structures appear in SMILES notation. Inconclusive results are not listed. Where a call stands in place of a potency, no number is given. Activity calls are given as the source filed them. Calls follow the shape of the dose curve; as a rule, active = well fitted curve in the direction sought with a large enough effect; inconclusive = small, poorly fitted or top-dose-only effect, or another doubt; inactive = no such curve, though single readings can be large; an effect the other way counts as inactive or inconclusive.

Chain of Lysine-specific demethylase 5B (Homo sapiens) (Q9UGL1 whole entry, looked up): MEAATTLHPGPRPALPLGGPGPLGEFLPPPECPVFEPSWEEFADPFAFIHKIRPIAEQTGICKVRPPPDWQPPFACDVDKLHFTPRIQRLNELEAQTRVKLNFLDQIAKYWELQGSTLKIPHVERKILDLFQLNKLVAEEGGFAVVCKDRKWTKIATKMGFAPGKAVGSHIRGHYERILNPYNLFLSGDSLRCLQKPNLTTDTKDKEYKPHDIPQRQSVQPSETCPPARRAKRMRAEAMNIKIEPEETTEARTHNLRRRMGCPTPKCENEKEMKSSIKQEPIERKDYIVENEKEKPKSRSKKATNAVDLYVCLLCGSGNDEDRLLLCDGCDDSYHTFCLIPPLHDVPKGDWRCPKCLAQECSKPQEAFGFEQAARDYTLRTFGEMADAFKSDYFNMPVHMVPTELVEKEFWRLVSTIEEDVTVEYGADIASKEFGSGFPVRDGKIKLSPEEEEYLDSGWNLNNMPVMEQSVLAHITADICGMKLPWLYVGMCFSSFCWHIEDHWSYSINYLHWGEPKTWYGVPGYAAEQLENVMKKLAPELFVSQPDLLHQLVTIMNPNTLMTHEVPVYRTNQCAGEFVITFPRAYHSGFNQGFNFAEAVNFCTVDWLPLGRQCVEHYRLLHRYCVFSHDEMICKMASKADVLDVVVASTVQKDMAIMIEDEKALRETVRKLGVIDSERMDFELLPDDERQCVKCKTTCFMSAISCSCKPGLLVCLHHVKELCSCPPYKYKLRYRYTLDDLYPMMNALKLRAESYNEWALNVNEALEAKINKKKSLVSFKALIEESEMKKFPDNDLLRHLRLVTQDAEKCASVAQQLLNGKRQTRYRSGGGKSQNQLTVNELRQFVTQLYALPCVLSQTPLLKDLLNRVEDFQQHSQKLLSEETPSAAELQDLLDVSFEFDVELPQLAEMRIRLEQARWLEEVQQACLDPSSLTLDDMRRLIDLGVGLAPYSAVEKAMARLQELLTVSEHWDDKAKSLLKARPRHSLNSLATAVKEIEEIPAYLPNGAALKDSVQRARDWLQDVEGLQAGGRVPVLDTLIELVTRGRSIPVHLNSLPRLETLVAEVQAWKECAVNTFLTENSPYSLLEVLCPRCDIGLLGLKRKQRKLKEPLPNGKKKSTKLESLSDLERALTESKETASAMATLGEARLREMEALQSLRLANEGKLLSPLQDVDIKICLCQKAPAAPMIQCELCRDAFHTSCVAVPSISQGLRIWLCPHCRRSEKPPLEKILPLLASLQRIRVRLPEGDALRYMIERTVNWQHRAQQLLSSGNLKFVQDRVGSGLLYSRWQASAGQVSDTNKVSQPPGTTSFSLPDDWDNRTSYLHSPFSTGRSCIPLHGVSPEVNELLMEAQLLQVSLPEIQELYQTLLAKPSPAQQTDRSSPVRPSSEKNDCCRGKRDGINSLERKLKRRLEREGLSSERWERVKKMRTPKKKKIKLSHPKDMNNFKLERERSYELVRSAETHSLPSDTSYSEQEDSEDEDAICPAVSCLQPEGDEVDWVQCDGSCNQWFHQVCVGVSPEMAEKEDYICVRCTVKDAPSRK

The first assay has as its system Zika virus NS2B-NS3 protease (unlinked complex). The assay can be described thus: Primary screen GU Rhodamine qHTS for Zika virus inhibitors: Unlinked NS2B-NS3 protease assay (AID 1347159). Also: nearly all actives have a fitted effect of over 60% in size. Also: potency is read from the fitted curve at half-maximal effect. The note with it: Recombinant ZIKV NS2B-NS3 protease, Rhodamine110 substrate fluorescence; series mostly up to 107 µM. In short, it runs like this:
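Buffer 10 mM Tris-HCl pH 8.0, 0.01% Tween 20. Unlinked protease 25 nM; compound preincubation 15 min, RT, protected from light. Substrate Rhod110, 1.5 microM; ~15% conversion in 15 min.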
Consider `CC(C)c1nc(CN(C)C(=O)N[C@H](C(=O)N[C@@H](Cc2ccccc2)C[C@H](O)[C@H](Cc2ccccc2)NC(=O)OCc2cncs2)C(C)C)cs1`, for which the Potency entry was “inactive”. Take `Cc1cc2c(s1)Nc1ccccc1N=C2N1CCN(C)CC1`: the Potency result is “inactive”. With `Cc1nccn1CC1CCc2c(c3ccccc3n2C)C1=O` (stereo not drawn), the Potency entry is “inactive”. On to `COc1cc(Nc2c(C#N)cnc3cc(OCCCN4CCN(C)CC4)c(OC)cc23)c(Cl)cc1Cl`, for which the Potency entry was “inactive”. Consider `CN(C)CCCC1(c2ccc(F)cc2)OCc2cc(C#N)ccc21` (stereo not drawn), for which the Potency result was “inactive”. `O=C(OC1C[C@H]2CC[C@@H](C1)[N+]21CCCC1)C(O)(c1ccccc1)c1ccccc1` (stereo partly drawn): the Potency entry was “inactive”. As for `O=C(O)c1cccc(-c2noc(-c3ccccc3F)n2)c1`, the Potency result is “inactive”. For the compound `CCC(C)(Oc1ccc(C2(c3ccc(OC(C)(CC)C(=O)O)cc3)CCCCC2)cc1)C(=O)O` (stereo not drawn), the Potency is 31.6 µM (active).

Turning to `COc1ccc2cc([C@H](C)C(=O)O)ccc2c1`, the Potency entry is “inactive”. With `OC(CN1CCN(c2cccc(Cl)c2)CC1)C(c1ccccc1)c1ccccc1` (stereo not drawn), the Potency entry is “inactive”. `COc1cc2c(N3CCN(C(=O)Nc4ccc(OC(C)C)cc4)CC3)ncnc2cc1OCCCN1CCCCC1`: the Potency result was “inactive”. `COCCCOc1ccnc(CS(=O)c2nc3ccccc3[nH]2)c1C` (stereo not drawn): the Potency result is “inactive”. Still for that read-out and setting: to `COc1ccc(C2(C#N)CCC(C(=O)O)CC2)cc1OC1CCCC1` (stereo not drawn) belongs “inactive”.

A further assay addresses Lysine-specific demethylase 5B (Homo sapiens) (UniProt Q9UGL1). The assay can be described thus: Optimization screen for KDM5B Histone Demethylases FDH coupled qHTS against the LOPAC library (AID 1347166). The note with it: KDM5B demethylation, FDH-coupled NADH fluorescence (FDH is formaldehyde dehydrogenase); series mostly up to 57.5 µM. In short, it runs like this: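 KDM5BDeltaAP (200nM final) in 50mM HEPES pH 7.5, 0.01% Tween-20 was preincubated with compound for 10 min at room temperature. A substrate mix of 12.5uM H3K4Me3, 25uM a-ketoglutarate, ascorbate, Fe2+, NAD+ and formaldehyde dehydrogenase was then added. NADH fluorescence (340/450 nm) was read initially and after 30 min.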
As for `CN(C)CCCC1(c2ccc(F)cc2)OCc2cc(C#N)ccc21` (stereo not drawn), the call was inactive.

With `Cc1cccc(C#Cc2ccccc2)n1`, the call was inactive. On the same count and under the same terms, to `COc1ccc2cc([C@H](C)C(=O)O)ccc2c1` belongs “inactive”. Take `O=C1c2ccccc2-c2n[nH]c3cccc1c23`: the compound was called inactive.

As to `OC(CN1CCN(c2cccc(Cl)c2)CC1)C(c1ccccc1)c1ccccc1` (stereo not drawn), the result was inactive.

For the origin of these results see PubChem BioAssay (NCATS).
